From PubChem BioAssay (NCI) come the findings set out here.

This is part of a sample that, as a whole, favours compounds with a hit. Of some 83,000 tested, about 20% had one in any assay.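 Single-concentration screen, 48 h exposure, 96-well plates. Endpoint: percent growth. Below 10 = active.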 Unmarked numbers belong to inactive results. Calls of active or inactive are those of the source.

Common to all, as to test: NCI-60 one-dose screen, 48 h (100 = growth as untreated, 0 = no growth, -100 = all killed)
Common to all, as to conditions: 10 µM

The subject of test [1] is NCI-H23 lung.
Test [2] relates to NCI-H226 lung.
Test [3] relates to NCI-H322M lung.
Test [4] relates to HOP-62 NSCLC.
Test [5] deals with NCI-H460 lung.
For test [6], the system named is NCI-H522 lung.
Test [7] concerns A549/ATCC NSCLC.
In test [8] the test system is 786-0 renal.
For test [9], the system named is COLO 205 colon.
For test [10], the system named is DU-145 prostate.

Turning to `Cc1ccc(Nc2cc(C)nc(NCCCNc3ccnc4cc(Cl)ccc34)n2)cc1`, the growth is 17.6% in test [1]; 48.5% in [2]; -31.8% (active) in test [3]; -12.4% (active) in test [4]; -45.4% (active) in [5]; -83.5% (active) in [6]. Further, the growth in test [7] is -69.3% (active); in [8] it was -100% (active); in test [9], -88.2% (active); in [10], -17.8% (active).
Take `CCN(CC)CCC(CNc1c(C)cnc2cc(Cl)ccc12)c1ccc(Cl)c(Cl)c1` (stereo not given): the growth in test [1] was 63.7%; in test [2] it was 85.9%; in test [3], 51.8%; in test [4], 68.8%; in test [5], 63.8%; in test [6] it was 49.2%. Also, the growth in [7] is 64.1%; in test [8], 60.2%; in test [9], -56.5% (active); in test [10] it was 73.8%.
As for `Cn1c(C(N)=O)cc2c1-c1nc(Nc3ccccc3)ncc1CCC2`, the growth in test [1] was 52%; in [2], 38.1%; in [3], 46.6%; in [4] it was 38.8%; in test [5], 37.6%; in test [6], 33.5%. Besides, the growth was 31.1% in test [7], 49.9% in test [8], 59.8% in test [9] and 55.5% in test [10].
Take `O=C1/C(=C\c2ccc(Br)cc2)CN(C(=O)c2ccccc2F)C/C1=C\c1ccc(Br)cc1`: the growth in test [1] is 23.5%; in [2] it was -30.3% (active); in test [3], 60.7%; in test [4] it was -7.85% (active); in test [5], 43.3%; in test [6] it was -1.44% (active). Moreover, the growth in [7] was 2.51% (active); in test [8], -52.4% (active); in [9], 5.27% (active); in test [10], 6.51% (active).
As for `O=c1oc2cc(OS(=O)(=O)c3ccccc3)ccc2c2c1CCCCC2`, the growth in test [1] is 68.4%; in test [2], 59.6%; in [3], 82.6%; in test [4], 78.2%; in [5] it was 28.4%; in test [6] it was 66.4%. Further, the growth is 34.7% in [7], 68.8% in test [8], 31.1% in test [9] and 84.8% in [10].
With `COc1ccc(OC)c(NC(=O)c2sc3nc4c(cc3c2N)C(=O)CCC4)c1`, the growth in [1] is 78.5%; in test [2], 88.6%; in [3], 75.9%; in [4] it was 94%; in [5] it was 37.4%; in test [6], 60.6%. In addition, the growth in [7] was 39%; in test [8], 95.4%; in test [9] it was 34.1%; in test [10] it was 113%.
Turning to `O=C1C(c2ccccc2)C2C=CC(C2)N1O` (stereo not given), the growth in [1] was 105%; in [2] it was 101%; in [3], 102%; in test [4], 105%; in test [5], 111%; in test [6], 96.4%. The growth was 112% in test [7], 102% in [8], 104% in test [9] and 114% in [10].
Turning to `O=C(Nc1nc2ccccc2s1)Nc1ccc([N+](=O)[O-])cc1Cl`, the growth in test [1] was 36.9%; in test [2] it was 103%; in [3], 33.3%; in test [4] it was 110%; in [5], 32.6%; in [6], -22.6% (active). For the same molecule, the growth was -53.1% (active) in test [7], -23.5% (active) in test [8], 111% in test [9] and 87% in [10].
`O=C(CC(NC(=O)OCc1ccccc1)C(=O)OCc1ccccc1)OCc1ccccc1` (stereo not given): the growth in [1] was 106%; in [2], 106%; in test [3], 99%; in [4] it was 94%; in test [5], 101%; in test [6], 89.2%. Besides, the growth in test [7] was 99.3%; in test [8], 106%; in [9], 99.1%; in test [10] it was 111%.
For `Cc1cc(=O)[nH]c(N/N=C/c2ccccc2O)n1`, the growth in test [1] was 78.6%; in test [2] it was 91%; in [3] it was -5.84% (active); in [4] it was 61.3%; in test [5] it was 23.3%; in [6] it was 77.3%. For the same molecule, the growth in test [7] was 33.1%; in test [8] it was 93.4%; in [9] it was 49.2%; in test [10], 78.8%.
In the case of `O=C(Nc1cccc(-n2cc(-c3ccncc3)c(-c3ccc(O)c(Cl)c3)n2)c1)Nc1ccc(Cl)c(Cl)c1`, the growth in test [1] was 5.31% (active); in test [2] it was 51.1%; in test [3], -6.78% (active); in [4], 8.83% (active); in test [5] it was -4.26% (active); in test [6] it was -13.1% (active). In addition, the growth was 0.252% (active) in test [7], -6.94% (active) in test [8], 77.8% in test [9] and 11.5% in [10].
For the molecule `N#Cc1cccc(OCc2nc(N)nc(N)c2-c2ccc(Cl)c(Cl)c2)c1`, the growth is 32.9% in test [1]; 46.7% in [2]; 24.7% in test [3]; 35.9% in test [4]; 11.5% in test [5]; 8.77% (active) in test [6]. The growth in test [7] is 7.65% (active); in [8], 19.4%; in test [9], 34.1%; in test [10], 25.3%.
As for `ClCCOCCn1cnc2c(Cl)nc(Cl)nc21`, the growth in [1] is 55.1%; in [2], 74.8%; in test [3], 89.9%; in test [4], 88.6%; in test [5], 28.5%; in test [6], 60.1%. Further, the growth was 60.7% in test [7], 87.6% in test [8], 88.1% in test [9] and -5.51% (active) in test [10].
On to `CCCCCCCCCCCCCC[n+]1ccc(C(N)=O)cc1`, for which the growth in [1] is 16.7%; in test [2], -7.94% (active); in test [3], 58.8%; in [4], 10.5%; in test [5], 0.582% (active); in test [6], -21.7% (active). Further, the growth was 33.6% in test [7], -12.1% (active) in test [8], -100% (active) in test [9] and 22.8% in test [10].
